BL2 CD40 inh = CD40 pathway inhibition in BL2 cells | BL2 NF-kB luciferase reporter, CD40L-induced, 4 h | inhibition, % at 10 µM | hit rate 0.94% among 83,000;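 active = mean inhibition of at least 50% with a set share of replicates also reaching that level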;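 also: 0% = neutral control wells and 100% = IKK inhibitor VII at 50 µM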
The depositor's hits bear a star; [ ] = dose if it differs, or a comment. This is one part of a sample in which hits are shown more often than they occur.

Results for C[C@@H]1CN([C@H](C)CO)C(=O)c2c(c3ccccc3n2C)-c2ccccc2CO[C@H]1CN(C)Cc1ccccc1C(F)(F)F ?
BL2 CD40 inh: 45[25 µM]

What do the screens show for `CC(=O)N1C[C@@H]2C(c3ccccc3)[C@H](C1)N2C(C)=O` (stereo partly specified)?
BL2 CD40 inh: -1

How did CN(C)C(=O)c1ccc(-c2ccc(C3[C@@H]4CN(C(=O)C5CCCCC5)C[C@H]3N4)cc2)cc1 (stereo partly specified) do in these assays?
BL2 CD40 inh: 1

Results for COCC#Cc1ccc([C@H]2[C@H]3CN(C(=O)C4CCCCC4)CC(=O)N3[C@H]2CO)cc1 ?
BL2 CD40 inh: 2[25 µM]

What do the screens show for `CCN(C[C@@H]1[C@@H](c2ccccc2)[C@H](CO)N1CC1CC1)C(=O)c1ccccn1`?
BL2 CD40 inh: -7[25 µM]

What do the screens show for `C[C@H]1CN([C@@H](C)CO)C(=O)c2c(c3ccccc3n2C)-c2ccccc2CO[C@H]1CN(C)S(=O)(=O)c1ccccc1`?
BL2 CD40 inh: 25

Results for CCN(CC)CC(C)(C)C(=O)/C=C/c1ccc(/C=C/C(=O)C(C)(C)CN(CC)CC)cc1 ?
BL2 CD40 inh: 75*

Results for CS(=O)(=O)N1C[C@@H]2C(c3ccc(-c4ccc(F)cc4)cc3)[C@H](C1)N2CC1CC1 (stereo partly specified) ?
BL2 CD40 inh: -1

Results for CC(C)c1ccc(NC(=O)Nc2nc(C(N)COCc3ccccc3)cs2)cc1 (stereo unspecified) ?
BL2 CD40 inh: 57*

What do the screens show for `CC(C)NC(=O)Nc1ccc2c(c1)C(=O)N(C)C[C@@H](C)[C@@H](CN(C)C(=O)NC(C)C)O2`?
BL2 CD40 inh: 6

Results for CCCNC(=O)[C@H]1[C@H](CO)[C@H]2Cn3c(ccc(-c4cccc(C(=O)N(C)C)c4)c3=O)[C@@H]1N2 ?
BL2 CD40 inh: 8[25 µM]

What do the screens show for `CCC(=O)N1CC[C@H]2[C@H](CO)Nc3ccc(C#Cc4ccccc4F)cc3[C@H]21`?
BL2 CD40 inh: -2[25 µM]

How did COc1ccccc1NC(=O)c1ccccc1NC(=O)c1ccccn1 do in these assays?
BL2 CD40 inh: 1

What do the screens show for `O=C(O)c1cc(-c2ccccc2)nc2ccccc12`?
BL2 CD40 inh: -4

Results for COc1ccc(-c2nc(NC(=O)c3ccco3)sc2C)cc1 ?
BL2 CD40 inh: 51*

How did O=C1C(=Cc2cccc(F)c2)Cc2ccccc21 do in these assays?
BL2 CD40 inh: -137

How did C=CCOc1ccc2c(c1)CCC1C2CCC2(C)C(O)C(O)CC12 (stereo unspecified) do in these assays?
BL2 CD40 inh: -111

How did COc1ccccc1C#Cc1ccc2c(c1)[C@@H]1[C@@H](CCN1S(=O)(=O)c1cccc(C)c1)[C@H](CO)N2 do in these assays?
BL2 CD40 inh: -2[25 µM]

What do the screens show for `COC(=O)c1c(C(=O)OC)c(C)n(Cc2ccco2)c1C`?
BL2 CD40 inh: 11

Results for C[C@H](CO)N1C[C@H](C)[C@@H](CN(C)S(=O)(=O)c2ccsc2)OCc2ccccc2-c2c(n(C)c3ccccc23)C1=O ?
BL2 CD40 inh: -6

How did CC(=O)Cn1ncc(Br)c(Br)c1=O do in these assays?
BL2 CD40 inh: 99*

Results for O=C(O/N=C(\c1ccccc1)c1ccccn1)c1cccc2ccccc12 ?
BL2 CD40 inh: 3

What do the screens show for `CCc1nc(N)c(C#N)c(-c2cccc3ccccc23)c1C`?
BL2 CD40 inh: 4

How did NC(=O)c1ccccc1NS(=O)(=O)c1ccc(S(=O)(=O)N2CCCC2)cc1 do in these assays?
BL2 CD40 inh: 5

How did S=C(NC1CC1)N1CCc2ccccc2C1 do in these assays?
BL2 CD40 inh: 8

What do the screens show for `COc1ccccc1NC(=S)NN=C(C)c1ccccn1`?
BL2 CD40 inh: 90*

What do the screens show for `Cn1c(-c2ccccc2)c(C(=O)CCl)c2ccccc21`?
BL2 CD40 inh: 71*

Results for O=C(C1CCOCC1)N1CC(=O)N2[C@H](C1)[C@H](c1ccc(C#CCc3ccccc3)cc1)[C@@H]2CO ?
BL2 CD40 inh: 75*[25 µM]

What do the screens show for `CCOc1ccc2c(ccc(/C=C/c3cc(C)c4cccnc4c3O)[n+]2C)c1`?
BL2 CD40 inh: 79*

Results for CO[C@@H]1CC[C@@H]2CCOc3c(C#N)cccc3C(=O)N(C)C[C@H](c3ccccc3)CC(=O)N(C)C[C@H]1O2 ?
BL2 CD40 inh: -4[25 µM]

What do the screens show for `C[C@H]1CN([C@@H](C)CO)C(=O)CCCn2nncc2CO[C@H]1CN(C)Cc1ccc2c(c1)OCCN2C`?
BL2 CD40 inh: -1[25 µM]

Results for C[C@H]1CCCCO[C@H](CN(C)Cc2ccc(C(F)(F)F)cc2)[C@@H](C)CN([C@@H](C)CO)C(=O)c2cc(NC(=O)Nc3cccc4ccccc34)ccc2O1 ?
BL2 CD40 inh: 53*[25 µM]

What do the screens show for `CC(C)NC(=O)N(C)C[C@@H]1Oc2ccc(N)cc2C(=O)N(C)C[C@H]1C`?
BL2 CD40 inh: 3

How did CCCCC#Cc1nc(NC)c2ncn(C3OC(CO)C(O)C3O)c2n1 (stereo unspecified) do in these assays?
BL2 CD40 inh: -4[25 µM]

What do the screens show for `C=C1C(=O)OC2CC1C(O)CC(C)=CCCC(C)=CC(O)CC2C` (stereo unspecified)?
BL2 CD40 inh: 87*

How did CC(C)C(=O)NC(c1ccco1)c1ccc2cccnc2c1O (stereo unspecified) do in these assays?
BL2 CD40 inh: -36

Results for COC(=O)CN1C(=S)N(c2ccc(F)cc2)C(=O)C1CC(=O)Nc1ccccc1 (stereo unspecified) ?
BL2 CD40 inh: 16

Results for Cc1noc(C)c1S(=O)(=O)Nc1ccc2c(c1)CC(=O)N([C@H](C)CO)C[C@@H](C)[C@@H](CN(C)C(=O)Nc1cccc3ccccc13)O2 ?
BL2 CD40 inh: 2[25 µM]

How did O=C(Nc1ccccn1)c1ccc(-c2ccccc2)cc1 do in these assays?
BL2 CD40 inh: 113*

Results for Nc1nc2c(F)cccc2s1 ?
BL2 CD40 inh: 0

What do the screens show for `COc1ccc2[nH]cc(C3N4CC5(C)CN3CC(C)(C4)C5=O)c2c1` (stereo unspecified)?
BL2 CD40 inh: 8

How did CC(C)CN(C[C@@H]1N[C@@H](CO)[C@@H]1c1ccccc1)C(=O)CN(C)C do in these assays?
BL2 CD40 inh: -5[25 µM]

Results for COc1ccccc1OCC(=O)O ?
BL2 CD40 inh: 7

What do the screens show for `COc1ccccc1C(=O)NCCC(=O)Nc1ccc(C)cn1`?
BL2 CD40 inh: 8

How did COCC(=O)N1C[C@@H]2[C@H](c3ccccc31)[C@H](CO)N2C(=O)C1CCCCC1 do in these assays?
BL2 CD40 inh: 9

How did CC=Cc1ccc2n(c1=O)C[C@H]1[C@H](CO)[C@@H](C(=O)NCc3ccccn3)[C@@H]2N1CC1CC1 (mixture of isomers) do in these assays?
BL2 CD40 inh: -1[25 µM]

Results for CN(C)CC(=O)N1[C@@H]2c3ccc(C4=CCCC4)c(=O)n3C[C@H]1[C@H](CO)[C@H]2C(=O)NCC1CC1 ?
BL2 CD40 inh: 1

Results for O=C(C1CCOCC1)N1CC(=O)N2[C@H](CO)[C@H](c3ccc(C#CCc4ccccc4)cc3)[C@H]2C1 ?
BL2 CD40 inh: 37[25 µM]

What do the screens show for `CCS(=O)(=O)N1[C@H](CO)[C@H](c2ccc(C#Cc3ccccc3F)cc2)[C@@H]1C#N`?
BL2 CD40 inh: -4[25 µM]

What do the screens show for `CC(=NNC(=S)N1CCN(c2ccccn2)CC1)c1ccccn1`?
BL2 CD40 inh: 2

What do the screens show for `CS(=O)(=O)Nc1ccc2c(c1)[C@@H]1C[C@H](CC(=O)NCc3cc(F)ccc3F)O[C@H](CO)[C@@H]1O2`?
BL2 CD40 inh: -10[25 µM]

Results for c1ccc2sc(N3CCOCC3)nc2c1 ?
BL2 CD40 inh: -29

How did CN(CC(=O)Nc1ccccc1Cl)C(=O)COC(=O)c1cccs1 do in these assays?
BL2 CD40 inh: 13
